# Measured values from PubChem BioAssay AID493209 (National Center for Advancing Translational Sciences (NCATS), 2011).
# The source made the active and inactive calls.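 The calls were made as follows: active = compounds that raised 12-lipoxygenase product formation in the cuvette follow-up test, with a fitted potency; inactive = the rest, inconclusive results apart.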
# Target: Polyunsaturated fatty acid lipoxygenase ALOX12 (Homo sapiens) (UniProt P18054)
# Assay: Activators of 12-hLO (12-human lipoxygenase): 12hLO Cuvette-Based Hit Validation Assay of Followup Compounds
# Settings: purified 12-hLO, cuvette UV 234 nm product formation
# Description: The enzyme activity of 12-hLO was determined by a direct measurement of product formation by monitoring the absorbance at 234 nm in a 2 mL cuvette. IC50 values of inhibitors were obtained by measuring the enzymatic rate at a variety of concentrations (Carroll et al, Segraves et al). This assay was used to validate active or inconclusive putative activators identified in the primary screen (see related BioAssay AIDs). Assay Provider: Holman, T.R., University of California, Santa Cruz Screening Center PI: Austin, Christopher P. Screening Center: NIH Chemical Genomics Center
# For control experiments, 2 mL of substrate buffer (10 uM arachidonic acid / 25 mM HEPES / 0.01% (v/v) Triton X-100, pH 8.0) was aliquoted in a cuvette with a magnetic stir bar. After equilibrium was ensured, an aliquot of inhibitor solvent was added (DMSO), and equilibrium was once again assured. The reaction was started by adding enzyme to the cuvette and the reaction was followed until completed. The inhibition experiments were performed as above, except the actual inhibitory compound was added instead of vehicle. To achieve an IC50, typically 5 concentrations of the inhibitor were studied. If the inhibitor concentration was constant, then five different reaction volumes were used. Step \ Parameter \ Value \ Description 1; UV-Vis; 234 nm; Equilibration 2; Reagent; 2 mL; Substrate buffer 3; UV-Vis; 234 nm; Equilibration 4; Reagent; varies; Compound 5; UV-Vis; 234 nm; Equilibration 6; Reagent; 50-200 nM; Enzyme 12-hLO 7; UV-Vis; 234 nm; Enzymatic reaction Step \ Notes 1; Blank cuvette to air. 2; 10 uM AA, 25 mM HEPES, 0.01% Triton X-100, pH 8. 3; No change in absorbance ensured. 4; Compound vehicle or compound in various concentrations depending on potency. 5; No change in absorbance ensured. 6; Enzyme concentration to achieve reaction rate between 0.02 and 0.04 AU/s. 7; Enzymatic reaction visualized until completion.
# Polyunsaturated fatty acid lipoxygenase ALOX12 (Homo sapiens), sequence (P18054 whole entry, looked up): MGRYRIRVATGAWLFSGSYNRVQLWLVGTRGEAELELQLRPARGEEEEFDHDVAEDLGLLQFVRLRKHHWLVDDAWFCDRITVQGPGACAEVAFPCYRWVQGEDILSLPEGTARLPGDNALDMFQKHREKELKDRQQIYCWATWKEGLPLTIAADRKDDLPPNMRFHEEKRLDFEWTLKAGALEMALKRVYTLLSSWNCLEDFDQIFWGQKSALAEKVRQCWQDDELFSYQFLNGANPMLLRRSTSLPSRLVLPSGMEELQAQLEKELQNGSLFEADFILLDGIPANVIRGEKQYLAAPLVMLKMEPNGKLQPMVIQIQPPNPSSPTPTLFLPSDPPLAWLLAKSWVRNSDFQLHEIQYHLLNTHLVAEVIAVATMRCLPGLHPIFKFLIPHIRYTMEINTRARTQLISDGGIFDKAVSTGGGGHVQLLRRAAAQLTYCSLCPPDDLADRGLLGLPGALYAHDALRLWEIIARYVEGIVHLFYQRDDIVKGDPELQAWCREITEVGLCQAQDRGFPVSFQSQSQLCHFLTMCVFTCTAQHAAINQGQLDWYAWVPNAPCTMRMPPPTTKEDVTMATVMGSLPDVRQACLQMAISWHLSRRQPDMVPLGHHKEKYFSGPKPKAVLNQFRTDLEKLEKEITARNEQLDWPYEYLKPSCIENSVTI
Structure (SMILES),outcome,Potency
c1ccc(-c2nc(NCc3cccnc3)c3oc4ccccc4c3n2)cc1,inactive,–
Oc1ccc(-c2csc(-c3ccccc3)n2)cc1O,inactive,–
O=C(CSc1n[nH]c(-c2ccccc2)n1)c1ccc(O)c(O)c1,inactive,–
COc1cc(CNc2ccc(O)cc2)cc(Br)c1OCc1ccccc1F,inactive,–
CC(Oc1ccc(Cl)cc1Cl)C(=O)Nc1ccc(S(=O)(=O)Nc2cnc3ccccc3n2)cc1 (stereo not given),inactive,–
Oc1ccc(Cl)cc1-c1cc(-c2ccco2)[nH]n1,inactive,–
COc1ccc(-c2n[nH]c(C(F)(F)F)c2-c2cc3ccccc3o2)c(O)c1,inactive,–
COc1ccc(-c2n[nH]c(C)c2-c2ccc(Cl)cc2)c(O)c1,inactive,–
COc1ccc(C(Nc2ccccn2)c2c(NC(=O)c3ccco3)sc(C)c2C)cc1 (stereo not given),inactive,–
O=S(=O)(Nc1ccc(O)c(Sc2nc3ccccc3s2)c1)c1ccc(Cl)cc1,inactive,–
O=C(Nc1nnc(C2=COCCO2)o1)c1ccc(Cl)cc1,inactive,–
Cc1ccc(NC(=O)Nc2cccs2)c(Cl)c1,inactive,–
O=C(Nc1nnc(-c2ccc(Cl)cc2)o1)c1ccccc1Br,inactive,–
CN(C)c1nccc(N(Cc2ccccc2)Cc2ccccc2)c1C#N,inactive,–
Cc1ccc(S(=O)(=O)Nc2nc(C)c(NC(=O)Nc3ccc(Cl)cc3Cl)s2)cc1,inactive,–
Cc1cc(C)c2cc(CN(Cc3nnnn3C3CCCCC3)CC3CCCO3)c(=O)[nH]c2c1 (stereo not given),inactive,–
Oc1ccc(CN2CCCc3ccccc32)c2cccnc12,–,43.6 µM (active)
CCc1cc(-c2n[nH]c(C)c2Oc2ccc(C(C)C)cc2)c(O)cc1O,inactive,–
Oc1ccc(-c2nc(-c3ccc(O)c(O)c3)cs2)cc1,inactive,–
CSCCC(NC(=O)c1ccc(Cl)cc1)C(=O)OCC(=O)Nc1ccc(C#N)cc1 (stereo not given),inactive,–

Structure (SMILES),outcome,Potency
Cc1oc2c(O)c(O)ccc2c(=O)c1-c1cnn(-c2ccccc2)c1,inactive,–
CCCOC(=O)c1ccc(Oc2cn[nH]c2-c2ccc(OC)cc2O)cc1,inactive,–
CCOC(=O)CNC(c1ccccc1)c1cc(Br)ccc1NC(=O)CCN1CCOCC1 (stereo not given),–,70 µM (active)
COc1ccc2nc(NC(=O)c3cccc(OCc4c(C)noc4C)c3)sc2c1,inactive,–
COc1ccc(/C=C/c2nc(-c3ccccc3O)n[nH]2)cc1,inactive,–
COc1cccc(-c2cnc(NCc3cc(Cl)ccc3O)n2C)c1,inactive,–
COc1ccc(C(=O)Nc2cc(C(=O)c3ccccc3)c(C)oc2=O)cc1,–,61.6 µM (active)
CCOC(=O)Cc1cc(=O)n(-c2nc3ccccc3s2)[nH]1,inactive,–
Cc1[nH]nc(-c2ccc(O)cc2O)c1-c1ccc(Cl)cc1,inactive,–
COc1cc(CNc2ccc(N3CCCC3)cc2)ccc1OCc1ccccc1,inactive,–
Cc1ccc(C(=O)Nc2nnc(-c3ccco3)o2)cc1,inactive,–
Oc1ccccc1-c1cc(-c2cccc(F)c2)n[nH]1,inactive,–
Cc1[nH]nc(-c2ccc(O)cc2O)c1Oc1ccccc1,inactive,–
Oc1ccccc1-c1cc(-c2ccc3c(c2)OCCO3)n[nH]1,inactive,–
Cc1nc(N)sc1-c1csc(N(C)c2ccc(O)cc2)n1,inactive,–
O=C(NC(=S)Nc1ccccc1N1CCCC1)c1ccc([N+](=O)[O-])cc1,–,66.7 µM (active)
Cc1cc(Cl)cc(Cl)c1OCC(=O)NCc1ccco1,inactive,–
N#CC1=C(N)Oc2n[nH]c(-c3cccs3)c2C1C1CCCCC1 (stereo not given),inactive,–
CCc1ccc(S(=O)(=O)/N=C2/C=C(Sc3ncn[nH]3)C(=O)c3ccccc32)cc1,inactive,–
CC(Oc1ccc(Cl)cc1Cl)C(=O)NC1=NN(c2ccccc2)C(=O)C1 (stereo not given),inactive,–
